Only some compounds are listed: those with a hit (about 4.1% of all), similar ones and a draw of the others.
DAX1 inh-1: inhibitors of DAX1 repression of SF-1 activated StAR promoter. HEK293T StAR-luciferase reporter, SF-1/DAX-1 repression relief. inhibition, % at 6.8 µM. 370,000 compounds, 1.1% hits;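 active means inhibition above the mean over all tested compounds plus 3 SD, cut at about 3.6% in these data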;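 further: higher inhibition means more luminescence from relief of DAX-1 repression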
ssDAF12 agonist: activators of S. stercoralis DAF-12 nuclear receptor. 370,000 compounds, 1% hits. AID 652126. activation, % at 6.8 µM. HEK293 ssDAF-12/GRIP1 lit1-tk-luc reporter, luminescence; % of 3 µM dafachronic acid response;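 active means activation above the mean over all tested compounds plus 3 SD, cut at about 0.9% in these data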
hcDAF12 agonist: activates DAF-12 receptor from parasite H. contortus. AID 652067. 370,000 compounds, 1.4% hits. HEK293 hcDAF-12 lit1-tk-luc reporter, luminescence; 0% DMSO, 100% Δ7-dafachronic acid. activation, % at 6.8 µM;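 active means activation above the mean of all tested compounds plus 3 SD, cut at about 5.5% in these data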
DAX1 inh-2: inhibitors of human orphan nuclear receptor DAX1 (NR0B1); P51843; HEK293 Gal4-DAX1 luciferase reporter, luminescence; inhibition, % at 6.75 µM; 340,000 compounds, 0.99% hits;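 active means inhibition above the mean over all tested compounds plus 3 SD, cut at about 4.2% in these data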;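 further: inhibition shows as a rise in luminescence from relieved DAX1 repression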
Target sequence (P51843 207-470 limits assumed): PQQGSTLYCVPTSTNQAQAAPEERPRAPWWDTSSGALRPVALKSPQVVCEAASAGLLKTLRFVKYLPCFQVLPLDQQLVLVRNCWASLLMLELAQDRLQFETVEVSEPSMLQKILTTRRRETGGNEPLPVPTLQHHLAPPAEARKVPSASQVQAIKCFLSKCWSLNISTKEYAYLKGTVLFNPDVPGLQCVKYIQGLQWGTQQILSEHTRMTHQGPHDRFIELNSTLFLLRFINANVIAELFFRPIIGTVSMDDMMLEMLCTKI
hgDAF12 agonist: hgDAF-12 agonism, primary luciferase screen; HEK293 GAL4-hgDAF12 UAS-luciferase reporter, agonist luminescence; normalized to butyrate control; activation, % at 6.8 µM; 370,000 compounds, 1.8% hits; AID 687014;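 active means activation above a cutoff set at the mean of all screened compounds plus 3 SD, cut at about 10% in these data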
Hits are given with their value; i = inactive; nt = no result given.

SMILES | DAX1 inh-1 | ssDAF12 agonist | hcDAF12 agonist | DAX1 inh-2 | hgDAF12 agonist
Cc1ccc(C)c(NC(=O)CSc2nnc(-c3cc(C)[nH]n3)n2N)c1 | i | i | i | i | i
CC(=O)C1=C(C)N(Cc2ccc(F)cc2)C(=S)NC1c1cccc(F)c1 (stereo unspecified) | i | i | i | nt | i
Cc1ccc(C(=O)N2CCC(C)CC2)cc1C | i | 2.2 | i | i | i
C=CCN1[C@@H](CC(C)C)COc2cccc(NCCCN3CCOCC3)c2S1(=O)=O | i | i | i | nt | i
CC(C)CC(=O)Nc1ccc(-c2cn3ccsc3n2)cc1 | i | i | i | i | 11
C(=CCSc1ccccn1)CSc1ccccn1 | i | i | i | nt | i
O=S(=O)(c1ccc2nnn(OCc3ccccc3)c2c1)N1CCOCC1 | i | i | i | i | i
O=C(Cc1c(F)cccc1Cl)NC1CCN(Cc2ccccc2)CC1 | i | i | i | i | i
CCc1ccc(NC(=O)c2cnc3scc(C)n3c2=O)cc1 | i | 1.2 | 5.8 | i | i
COc1cc(C(=O)Nc2nnc(CC(=O)NCc3ccccc3)s2)cc(OC)c1OC | i | i | i | 4.2 | i
CC(=O)NCCN=C(C)c1sc2ccccc2c1O | i | i | i | i | i
Cc1ccc(CSc2nnc(-c3ccccn3)n2Cc2cccs2)cc1 | i | i | i | nt | i
COC(=O)[C@]12C[C@H](CC(=O)N3CCCC3)C(=O)N(CCC3=CCCCC3)C1=C[C@H](C(C)(C)C)O[C@@H]2C | i | i | i | nt | i
COc1cccc2[nH]c(C(=O)NCCCN3CCCC3=O)cc12 | i | i | i | i | i
O=C(CCN1C(=O)c2cccc3cccc(c23)C1=O)N1CCOCC1 | i | i | i | i | 13
O=C(Nc1cccnc1)c1cc(-c2ccc(Cl)cc2Cl)on1 | i | i | i | 6.7 | i
Clc1cccc(Nc2nc(-c3ccncc3)nc3ccccc23)c1 | i | i | i | i | i
O=Nc1ccc(O)c2ncccc12 | i | i | i | i | i
Clc1ccc(-c2nc3ccccn3c2CN2CCCCC2)cc1 | i | i | i | i | i
CCCCc1cc(=O)oc2cc(C)cc(OCC(=O)N3C[C@H]4C[C@@H](C3)c3cccc(=O)n3C4)c12 | i | i | i | 7.0 | i
COC(=O)c1cc(=O)n(Cc2cccs2)c(=Nc2ccccc2)s1 | i | i | i | 4.3 | i
CCn1c(C)nc2cc(C(=O)NNC(=S)Nc3ccc(F)cc3)ccc21 | 3.7 | i | i | i | i
C/C(=N\NC(=S)NC(C)C)c1ccc(Cl)c([N+](=O)[O-])c1 | i | i | i | 4.6 | i
CC(=O)c1ccc(NC(=O)CSc2nnc(Cn3c(=O)sc4ccccc43)n2C)cc1 | i | i | i | 4.8 | i
O=C(Cn1nc2n(c1=O)-c1ccccc1SC2)N/N=C/c1cccnc1 | i | i | i | i | i
SMILES | DAX1 inh-1 | ssDAF12 agonist | hcDAF12 agonist | DAX1 inh-2 | hgDAF12 agonist
COc1ccc(NC(=O)NCCC2=CCCCC2)cc1 | i | i | i | i | 12
Cc1ccccc1C(=O)N/N=C/c1ccccn1 | i | i | i | i | 12.9
CCOC(=O)[C@@]12CCC3=C1N(CCC3)C(=O)[C@H](CC(=O)NCCc1ccccc1OC)C2 | i | 0.9 | i | nt | i
CC(=O)Nc1cccc(NC(=O)Cc2cccs2)c1 | i | i | i | i | i
Cc1ccc(NC(=O)COc2ccccc2C(=O)Nc2ccccc2)cc1Cl | i | i | i | i | i
COc1cccc(C=NNC(=O)CSc2nc3ccccc3[nH]2)c1O | i | i | i | nt | i
O=C(O)CCc1ncc(C(F)(F)F)cc1Cl | i | i | i | i | i
O=C(COc1ccc(Cl)cc1)NC1=NN(c2ccccc2)C(=O)C1 | i | i | i | i | i
O=C(Nc1nnc(-c2ccccc2F)s1)c1cccnc1 | i | i | i | 5.1 | i
O=C(NCCCN1CCOCC1)c1ccc(Cl)cc1[N+](=O)[O-] | i | i | i | 4.6 | i
